Consider 9 compounds from PubChem BioAssay (NCATS).

The nature of assay [1]: qHTS Assay for Lipid Storage Modulators (AID 1519; calls by dose curve; on activity change, negative = inhibition: on the % scale 0 is the no-effect control and ±100 the full control effect). Particulars: Drosophila S3 cells, BODIPY lipid droplet/cell ratio, laser cytometry, cells loaded with oleic acid; for activity change, negative = inhibition: at 57.5 µM (top of the series). The procedure, abridged: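 Cells seeded at 5,000 per well were treated with compounds over a concentration series and loaded with oleic acid (400 uM, as added). Lipid droplet fluorescence (488 nm excitation, 500-530 nm channel) was read by laser-scanning cytometry and normalized to 20 uM Triacsin C.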

Assay [2] addresses Ubiquitin carboxyl-terminal hydrolase 1 (Homo sapiens) (UniProt O94782). The assay is described as follows: Inhibitors of USP1/UAF1: Pilot qHTS (AID 504865).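 Further: rhodamine fluorescence freed from ubiquitin-rhodamine substrate followed over time; top concentration of the series differs between compounds; on the % scale 0 is the no-effect control and ±100 the full control effect; nearly all actives have a fitted effect of over 35% in size.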 Particulars: purified USP1/UAF1, Ub-rhodamine cleavage fluorescence; series mostly up to 114 µM. In short, it runs like this:
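1nM USP1/UAF1 + cpd, 15 min RT; start w/ Ub-Rho 150nM final; kinetic FL 480/540 nm, 6 reads q60 s. Buffer 50mM HEPES pH 7.8, 0.5mM EDTA, 1mM TCEP, 0.01% Tween-20, 0.1 mg/ml BSA.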
On the technique in general: Quantitative high-throughput screening tests each substance at several concentrations.

Assay [3] can be described thus: Confirmation and Secondary Assay for Modulators of Hemoglobin Beta Chain Splicing at IVS2 705 locus (AID 930). Further: potency means the concentration at half of the fitted maximal effect. Particulars: HeLa EGFP-705 splicing reporter, GFP fluorescence, 48 h; series mostly up to 46.1 µM. In short, it runs like this: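 Splice-correction reporter: EGFP cDNA split by beta-globin intron 2 bearing the 705 mutation, stably in HeLa. Compound incubation 2 days, 37C; fluorescent objects 5-250 µm summed per well.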

A short description of assay [4]: qHTS profiling for inhibitors of Plasmodium falciparum proliferation (AID 504749). Further: potency means the concentration at half of the fitted maximal effect.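 On activity, negative = inhibition: 0% = DMSO vehicle and full inhibition = artemisinin control.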 On all read-outs here: nearly all actives have a fitted effect of over 60% in size. Particulars: P. falciparum in erythrocytes, SYBR Green DNA, 72 h; for activity, negative = inhibition: at 28.7 µM (top of the series). The procedure, abridged:
(§1)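 In a 72 h erythrocytic culture (37 C, humidified, 5% CO2) at 2.5% hematocrit and 0.3% starting parasitemia, compounds were tested; SYBR Green I in detergent lysis buffer stained parasite DNA overnight.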

The subject of a further assay is C2A. The description is as above. Particulars: P. falciparum in erythrocytes, SYBR Green DNA, 72 h; series mostly up to 12.8 µM. The procedure, abridged:
as §1

Another assay has as its system CP185. The description is as above. As to conditions: P. falciparum in erythrocytes, SYBR Green DNA, 72 h; series mostly up to 12.8 µM. The procedure, abridged: as §1
The subject of a further assay is CP201. Described as above. Particulars: P. falciparum in erythrocytes, SYBR Green DNA, 72 h; series mostly up to 12.8 µM. In short, it runs like this:
as §1

A further assay deals with CP211. The description is as above. Particulars: P. falciparum in erythrocytes, SYBR Green DNA, 72 h; series mostly up to 12.8 µM. The procedure, abridged: as §1
The subject of another assay is CP238. The description is as above. As to conditions: P. falciparum in erythrocytes, SYBR Green DNA, 72 h; series mostly up to 12.8 µM. The procedure, abridged:
as §1

The next assay has as its system CP262. Described as above. As to conditions: P. falciparum in erythrocytes, SYBR Green DNA, 72 h; series mostly up to 12.8 µM. In short, it runs like this: as §1
The test system of another assay is CP268. The assay is described as above. As to conditions: P. falciparum in erythrocytes, SYBR Green DNA, 72 h; series mostly up to 12.8 µM. In short, it runs like this:
as §1

A further assay concerns CP269. The description is as above. Particulars: P. falciparum in erythrocytes, SYBR Green DNA, 72 h; series mostly up to 12.8 µM. In short, it runs like this: as §1
The subject of the next assay is CP305. Described as above. As to conditions: P. falciparum in erythrocytes, SYBR Green DNA, 72 h; series mostly up to 12.8 µM. The procedure, abridged:
as §1

The next assay concerns CP315. The assay is described as above. As to conditions: P. falciparum in erythrocytes, SYBR Green DNA, 72 h; series mostly up to 12.8 µM. The procedure, abridged:
as §1

The subject of another assay is CP325. The description is as above. As to conditions: P. falciparum in erythrocytes, SYBR Green DNA, 72 h; series mostly up to 12.8 µM. The procedure, abridged: as §1
The test system of the next assay is CP329. The assay is described as above. Particulars: P. falciparum in erythrocytes, SYBR Green DNA, 72 h; series mostly up to 12.8 µM. In short, it runs like this: as §1
A further assay concerns FAB9. The assay is described as above. As to conditions: P. falciparum in erythrocytes, SYBR Green DNA, 72 h; series mostly up to 12.8 µM. In short, it runs like this: as §1
In a further assay the test system is JCK. Described as above. Particulars: P. falciparum in erythrocytes, SYBR Green DNA, 72 h; series mostly up to 12.8 µM. In short, it runs like this:
as §1

In the next assay the test system is PC15. The description is as above. Particulars: P. falciparum in erythrocytes, SYBR Green DNA, 72 h; series mostly up to 12.8 µM. The procedure, abridged: as §1
The subject of another assay is PC49. The assay is described as above. As to conditions: P. falciparum in erythrocytes, SYBR Green DNA, 72 h; series mostly up to 12.8 µM. In short, it runs like this:
as §1

Setting [5] is: measured here: cell count channel max response.
[6] abbreviates: measured here: lipid channel max response.

Structures are written as SMILES. Results filed as inconclusive are left out. Activity calls are given as the source filed them. Unless noted, the call rests on the fitted dose curve; in most records, active means well fitted curve in the direction sought with a large enough effect; inconclusive means small, poorly fitted or top-dose-only effect, or another doubt; inactive means no such curve, though single readings can be large; an effect the other way counts as inactive or inconclusive.

Chain of Ubiquitin carboxyl-terminal hydrolase 1 (Homo sapiens) (O94782 whole entry, looked up): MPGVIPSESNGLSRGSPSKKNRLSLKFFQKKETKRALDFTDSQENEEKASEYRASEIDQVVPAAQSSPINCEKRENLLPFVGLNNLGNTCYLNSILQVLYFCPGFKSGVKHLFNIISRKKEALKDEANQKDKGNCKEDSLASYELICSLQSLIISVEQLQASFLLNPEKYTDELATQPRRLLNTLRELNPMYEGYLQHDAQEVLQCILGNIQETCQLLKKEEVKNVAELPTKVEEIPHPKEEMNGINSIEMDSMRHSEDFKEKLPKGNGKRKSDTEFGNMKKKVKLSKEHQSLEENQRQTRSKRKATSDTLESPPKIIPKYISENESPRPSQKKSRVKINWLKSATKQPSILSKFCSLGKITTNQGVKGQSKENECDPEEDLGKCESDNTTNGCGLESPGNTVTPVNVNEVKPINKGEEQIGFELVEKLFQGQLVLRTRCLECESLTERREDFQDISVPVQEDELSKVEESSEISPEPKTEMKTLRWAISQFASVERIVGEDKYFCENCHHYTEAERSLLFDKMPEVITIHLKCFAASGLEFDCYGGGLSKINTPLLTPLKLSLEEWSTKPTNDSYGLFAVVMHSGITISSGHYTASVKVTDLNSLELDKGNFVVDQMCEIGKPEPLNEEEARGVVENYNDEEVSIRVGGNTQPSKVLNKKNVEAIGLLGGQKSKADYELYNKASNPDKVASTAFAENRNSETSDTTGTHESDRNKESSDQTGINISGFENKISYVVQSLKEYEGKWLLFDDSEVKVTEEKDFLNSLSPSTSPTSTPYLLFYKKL

`C[C@H]1C[C@]2(O[C@@H]2C)C(=O)O[C@@H]2CCN(C)C/C=C(/COC(=O)[C@]1(C)O)C2=O`: in [1], the activity change, negative = inhibition was -0.98% (inactive). Also, the figures for the max response in [1] (setting [5]) and in assay [1] (setting [6]) were -19.3% and -21.3%, respectively. Also, the Potency entry in assay [2] was “inactive”.
As to `C[C@H](CCC(=O)O)[C@H]1CC[C@H]2[C@H]3C(C[C@H](O)[C@]12C)[C@@]1(C)CC[C@@H](O)C[C@H]1C[C@H]3O` (some centres undefined), the activity change, negative = inhibition in [1] was 9.53% (inactive). In addition, the max response in [1] (setting [5]) came to 17.9%; in assay [1] (setting [6]), 25.2%. For the same compound, in assay [2], the Potency result was “inactive”.
In the case of `OCC1OC(n2cnc3c(=S)nc[nH]c32)C(O)C1O` (centres undefined), the Potency in assay [3] was 3.98 µM (active). Besides, the activity change, negative = inhibition in [1] was 0.292% (inactive). Also, the max response in assay [1] (setting [5]) was -3.48%; in [1] (setting [6]), -0.429%. Besides, the Potency result (in assay [2]; with C2A; with CP185; in the assay on CP201; in the assay on CP211; with CP238) was “inactive” in each case. In addition, the Potency entry in the assay on CP262, in the assay with CP268, with CP269, in the assay on CP305, in the assay with CP315 and with CP325 was “inactive” in each case. In addition, the Potency entry with CP329, in the assay with FAB9, in the assay on JCK, in the assay on PC15 and with PC49 was “inactive” in each case. The activity, negative = inhibition in [4] (parasite line A) is -27.9% (inactive).
In the case of `CCCCCCCCCc1ccc(OCCOCCOCCOCCOCCOCCOCCOCCOCCO)cc1`, the Potency entry (in assay [3]; with C2A; with CP185; in the assay with CP201; in the assay with CP238; with CP262) was “inactive” in each case. The Potency result in the assay on CP268, in the assay on CP305, with CP315, with CP325, in the assay on CP329 and with FAB9 was “inactive” each time. For the same compound, the Potency result with JCK, in the assay with PC15 and with PC49 was “inactive” in each case. Further, the activity change, negative = inhibition in assay [1] was -9.66% (inactive). Further, the figures for the max response in assay [1] (setting [5]) and in assay [1] (setting [6]) were 4.66% and -5.26%, respectively. In addition, the activity, negative = inhibition in assay [4] (parasite line B) is -22.2% (inactive).
As to `C[C@]12CCC(=O)C=C1CCC1C2C(=O)C[C@]2(C)C1CC[C@]2(O)C(=O)CO` (some centres undefined), the Potency result (in [3]; in assay [2]; with C2A; in the assay with CP185; in the assay on CP201; in the assay on CP211) was “inactive” throughout. Further, the Potency result in the assay with CP238, with CP262, with CP268, in the assay with CP269, in the assay on CP305 and with CP315 was “inactive” in each case. The Potency entry with CP325, in the assay with CP329, in the assay with FAB9, with JCK, with PC15 and with PC49 was “inactive” in each case. In addition, the activity change, negative = inhibition in assay [1] is -0.346% (inactive). Besides, the max response in assay [1] (setting [5]) was 22.5%; in assay [1] (setting [6]), 22%. The activity, negative = inhibition in assay [4] (parasite line A) was 3.27% (inactive); in assay [4] (parasite line B) it was -0.753% (inactive).
In the case of `CC1(C)S[C@H]2C(NC(=O)[C@@H](N)c3ccc(O)cc3)C(=O)N2[C@@H]1C(=O)O` (some centres undefined), the Potency entry (in [3]; in [2]; with C2A; in the assay on CP185; in the assay on CP201; with CP211) was “inactive” throughout. Also, the Potency entry with CP238, in the assay with CP262, with CP268, with CP269, in the assay on CP305 and with CP315 was “inactive” throughout. Also, the Potency entry in the assay with CP325, in the assay with CP329, with FAB9, with JCK, in the assay with PC15 and in the assay on PC49 was “inactive” each time. Further, in [1], the activity change, negative = inhibition was 9.47% (inactive). The max response came out at 17.1% in [1] (setting [5]) and 32.6% in assay [1] (setting [6]). Also, the activity, negative = inhibition in assay [4] (parasite line A) is -0.804% (inactive).
On to `CCC(C)C(=O)OC1CC(O)C=C2C=CC(C)C(CCC(O)CC(O)CC(=O)O)C21` (centres undefined), for which the Potency entry (in assay [3]; in assay [2]; with C2A; in the assay on CP185; in the assay with CP201; in the assay with CP211) was “inactive” each time. The Potency entry in the assay on CP238, in the assay on CP262, in the assay with CP268, with CP269, with CP305 and with CP315 was “inactive” throughout. Further, the Potency result in the assay with CP325, with CP329, with FAB9, in the assay with JCK, in the assay on PC15 and with PC49 was “inactive” throughout. For the same compound, in [1], the activity change, negative = inhibition is 5.21% (inactive). Moreover, the max response in assay [1] (setting [5]) was 11.3%; in assay [1] (setting [6]) it was 17.6%. In addition, the values for the activity, negative = inhibition in assay [4] (parasite line A) and in [4] (parasite line B) were -1.64% (inactive) and -21.8% (inactive), respectively.
With `N[C@H](Cc1ccc(O)cc1)C(=O)O`, in assay [1], the activity change, negative = inhibition is 2.68% (inactive). Also, the max response in assay [1] (setting [5]) was -25.6%; in [1] (setting [6]) it was -23%. For the same compound, in assay [2], the Potency entry is “inactive”.
Regarding `CC(=O)O[C@@]1(C(C)=O)CCC2C3CC(C)C4=CC(=O)CC[C@@]4(C)C3CC[C@]21C` (some centres undefined), the Potency result (in assay [3]; in the assay with CP201; in the assay on CP211; in the assay on CP238; with CP262; in the assay on CP268) was “inactive” each time. The Potency result in the assay on CP269, in the assay with CP305, in the assay on CP315, in the assay on CP325, with CP329 and with FAB9 was “inactive” each time. Moreover, the Potency entry with JCK and in the assay on PC49 was “inactive” in each case. Also, in assay [1], the activity change, negative = inhibition is -11.6% (inactive). Besides, the values for the max response in [1] (setting [5]) and in [1] (setting [6]) were 4.77% and -5.62%, respectively. The Potency in assay [4] (parasite line B) is 12.6 µM (active).
